GLP1R inv ag: GLP-1 receptor (human) inverse agonism. P43220. HEK293 GLP-1R CRE-luciferase, luminescence, 24 h; GLP-1R form is constitutively active. Potency, µM (doses to about 38.3 µM), hits mostly inhibitors. 410,000 compounds, 1.6% hits. AID 624417; further: nearly all actives have a fitted effect of over 55% in size
Target sequence (P43220 whole entry, looked up): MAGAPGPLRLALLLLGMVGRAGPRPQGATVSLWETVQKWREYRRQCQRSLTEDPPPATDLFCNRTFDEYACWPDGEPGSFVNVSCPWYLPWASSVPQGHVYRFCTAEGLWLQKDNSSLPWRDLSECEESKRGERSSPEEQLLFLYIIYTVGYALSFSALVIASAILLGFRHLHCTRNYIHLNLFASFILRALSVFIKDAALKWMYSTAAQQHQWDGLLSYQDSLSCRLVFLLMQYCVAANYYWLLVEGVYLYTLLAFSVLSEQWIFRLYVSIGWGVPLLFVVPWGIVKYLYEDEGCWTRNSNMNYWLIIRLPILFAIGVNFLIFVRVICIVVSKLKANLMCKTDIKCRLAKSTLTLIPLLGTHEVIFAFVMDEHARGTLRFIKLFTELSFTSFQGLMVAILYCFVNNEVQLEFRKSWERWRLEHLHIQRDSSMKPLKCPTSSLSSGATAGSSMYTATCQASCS
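Using stably transfected HEK293 (constitutively active GLP-1R, cAMP-luciferase reporter), compounds were incubated 24 hr and luciferase measured by luminescence.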
RGS4 inh: human RGS4 inhibition. Potency, µM (doses to about 114 µM), most hits filed as inhibitors. Transcreener GDP fluorescence polarization, RGS4-accelerated GTP hydrolysis. 390,000 compounds, 0.039% hits. P49798; further: nearly all actives have a fitted effect of over 75% in size
Target sequence (P49798 whole entry, looked up): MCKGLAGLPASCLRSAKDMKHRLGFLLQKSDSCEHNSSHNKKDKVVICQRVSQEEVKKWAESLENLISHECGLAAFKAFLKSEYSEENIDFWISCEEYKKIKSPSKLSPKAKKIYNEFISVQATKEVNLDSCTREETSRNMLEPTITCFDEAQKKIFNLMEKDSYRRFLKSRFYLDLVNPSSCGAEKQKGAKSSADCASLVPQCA
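MLSMR compounds (23 nl, pin-transferred) preincubated 10 min at room temperature with a 500nM (2x) first reagent, then RGS4 at 900nM (2x) plus Transcreener GDP mix added; fluorescence polarization (620/688 nm) read before and after 90 min at 30 °C.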
PTHR1 agonist: activates the human parathyroid hormone receptor PTHR1 | AID 743266 | HEK293 GP2 PTHR1 cells, GloSensor cAMP luminescence, 1 h | Potency, µM (highest dose often 115 µM), usual class: activators | 410,000 compounds, 0.075% hits; further: nearly all actives have a fitted effect of over 55% in size
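HEK-293-derived GP2 cells expressing PTHR1 and a GloSensor cAMP reporter, 3,000/well, plated overnight, given luciferin plus IBMX (each 0.5 mM as added) for 1 h at 37 °C, then compound for 1 h at 37 °C. Luminescence was read after 15 min at room temperature.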
GLP1R ag: GLP-1 receptor (human) agonism; P43220; 380,000 compounds, 0.007% hits; Potency, µM (doses to about 45.6 µM), hits mostly activators; AID 624172; HEK293 GLP-1R CRE-luciferase, luminescence, 4-6 h; cells express a hypersensitive GLP-1R form
GLP1R cytotox: cytotoxic in the GLP-1 receptor inverse agonist counter-screen | HEK293 cAMP-luciferase reporter cells, luminescence, 24 h | Potency, µM (highest dose often 38.3 µM), usual class: inhibitors | AID 624418 | 410,000 compounds, 0.13% hits;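 further: loss of luciferase light is scored as toxicity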
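Here, cytotoxicity is scored as loss of luminescence. The MLSMR collection was tested on cells seeded in medium containing 10% Nu serum, with a 24 hr compound exposure preceded by 12 hours of culture.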
A number is an active result; - = inactive; ? = inconclusive; . = no result given; ! = repeats disagree; [ ] = dose if it differs, or a comment. A selection: hits, their analogues and other compounds. The true share with any hit is near 1.7%. The call rests on the fitted dose curve; in most records, active means well fitted curve in the direction sought with a large enough effect; inconclusive means small, poorly fitted or top-dose-only effect, or another doubt; inactive means no such curve, though single readings can be large; an effect the other way counts as inactive or inconclusive.

SMILES	GLP1R inv ag	RGS4 inh	PTHR1 agonist	GLP1R ag	GLP1R cytotox
CCOC(=O)C1=C(N)Oc2ccc3ccccc3c2C1c1ccc(O)cc1 (stereo not given)	?	-	-	-	-
CCN(Cc1ccccc1)C(=O)Cn1cc(S(=O)(=O)Cc2cccc(Cl)c2)c2ccccc21	?	-	-	.	-
O=C(c1ccc(OC2CCN(Cc3ccccc3OC(F)F)CC2)cc1)N1CCCC1	3.2µM	-	-	-	-
Cc1c(C(=O)Nc2ccc(C(=O)O)cc2)nnn1-c1ccccc1	1.78µM	-	-	.	-
Cc1c(C(=O)N(Cc2cccc(Br)c2)C2CCS(=O)(=O)C2)oc2ccc(F)cc12 (stereo not given)	22µM	-[11.4 µM]	-	-	-
COc1ccc(NC(=O)Cn2c(=O)n(CCc3ccccc3)c(=O)c3ccccc32)cc1	-	-	-	-	-
Cc1cccc(N(Cc2ccccc2)C(=O)CCl)c1	10µM	-	-	-	-
CCCCn1c(C23CC4CC(CC(C4)C2)C3)n[nH]c1=S	7.1µM	-	-	-	-
COC(=O)C1(C)CCCC2(C)C3CCC(C(C)C)C(CO)C3C(CO)CC12 (stereo not given)	10µM	.	-	-	?
Cc1cccc(NC(=S)N/N=C2/CCCCc3ccccc32)c1	?	-	-	-	-
FC(F)(F)c1ccc(Oc2ccc3ccccc3c2Br)nc1	10µM	-	-	-	-
CC(C)Cc1ccc(C(C)C(=O)Nc2ccc(O)cc2)cc1 (stereo not given)	?	-	-	-	-
COc1ccccc1CNCc1cc(OC)c(OC)cc1OC	-	-	-	-	-
Fc1cccc(-c2cc3nc(-c4ccccc4)cc(N4CCC5(CC4)OCCO5)n3n2)c1	?	-	-	-	-
CCN(C(=O)CSc1nc(-c2ccccc2)no1)c1cccc(C)c1	1.3µM	-	-	.	-
CN(C)c1ccc(CN(Cc2ccco2)C(=O)c2ccco2)cc1	11.2µM	-	-	-	-
OCCNc1nc(Nc2ccccc2)nc(Nc2ccccc2)n1	?	-	-	-	-
CC1Cn2c(C(=O)NCc3ccccc3Cl)cc3cccc(c32)S1 (stereo not given)	11µM	-	-	.	-
CCN1CCN(C(c2cccs2)C(C)NS(=O)(=O)c2ccc(Br)cc2)CC1 (stereo not given)	11µM	-	-	-	?
CCc1ccc(/C=C2\SC(=S)N(CCCC(=O)N3CCN(C)CC3)C2=O)cc1	10µM	.	-	-	?
CCc1ccc(CNC(=O)CCCn2ccc3cc(S(=O)(=O)N4CCCC4)ccc32)cc1	8.9µM	-	-	.	-
Cc1cccc(C(=O)NC(=S)Nc2ccc(S(=O)(=O)N(C)c3ccccc3)cc2)c1	?	-	-	-	-
Cc1cccc(OCC(=O)NC2CCCc3ccccc32)c1C (stereo not given)	2µM	-	-	-	-
CC(C)Cc1ccc(C(C)C(N)=Nc2ccc(O)cc2)cc1 (stereo not given)	12.6µM	-	-	-	?
CCc1ccc(-c2cc(C)no2)cc1S(=O)(=O)N1CCN(c2ccccc2OC)CC1	4.5µM	-	-	-	-
SMILES	GLP1R inv ag	RGS4 inh	PTHR1 agonist	GLP1R ag	GLP1R cytotox
O=C(CN1CCCC1)Nc1ccccc1Sc1ccccc1	?	-	-	-	-
COc1ccccc1OCC(=O)NC1CCCc2ccccc21 (stereo not given)	11µM	-	-	-	-
COc1cc(C(=O)NCc2nc(-c3ccc(Cl)cc3)no2)cc(OC)c1OC	-	-	-	.	-
Cc1ccc(CN2C(=O)c3ccccc3Sc3ccc(C(=O)NCCN4CCOCC4)cc32)cc1	6.3µM	-	-	-	?
N#Cc1ccc(OCC(O)CN2CCN(C(c3ccccc3)c3ccccc3)CC2)cc1 (stereo not given)	7.1µM	-	-	-	-
CCN1CCN(c2cc(C(C)C)nc3c(-c4ccccc4)c(C)nn23)CC1	4µM	-	-	-	?
CC1=Nc2cc(C(=O)NCCc3ccc(Cl)cc3)ccc2Sc2c(C)ccc(C)c21	2.8µM	-	-	-	?
COc1ccc2c(c1)C1=NN(/C(C)=C/C(C)=O)C(c3ccc(F)cc3)C1CC2 (stereo not given)	-	-	-	-	-
Cc1cc(C)n2nc(N)c(N=Nc3ccc4c(c3)OCO4)c2n1	-	-	-	-	-
CCC(C(=O)Nc1cccc(S(=O)(=O)N(C)c2ccccc2)c1)c1ccccc1 (stereo not given)	7.1µM	-	-	-	-
Cc1ccc2c(c1)C(O)(c1c(C)[nH]c3ccccc13)C(=O)N2 (stereo not given)	3.2µM	-	-	-	-
COc1cccc(-n2c(=O)c3sc4ccccc4c3n(Cc3c(F)cccc3Cl)c2=O)c1	-	-	-	-	-
N#C/C(=C\c1ccc(-c2cc(Cl)ccc2Cl)o1)C(=O)Nc1cccc2ncccc12	.	3µM	.	.	.
Cc1ccc(C)c(N2CCN(C(=O)c3ccc(CS(=O)Cc4ccc(Cl)cc4)o3)CC2)c1 (stereo not given)	10µM	-	-	-	-
COc1ccc(NC(=O)CN2C(=O)NC(C)(c3ccc4c(c3)OCCO4)C2=O)cc1S(N)(=O)=O (stereo not given)	-	-	-	-	-
O=C(NCCCN1CCOCC1)c1ccc2c(=O)n(Cc3ccc(Cl)cc3)c(=S)[nH]c2c1	2µM	-	-	-	-
Cc1ccnc(OC(C(=O)O)C(OCc2ccccc2)(c2ccccc2)c2ccc(C(F)(F)F)cc2)n1 (stereo not given)	10µM	-	-	-	-
CC1=Nc2cc(C(=O)NCCc3ccccc3)ccc2Sc2c(C)ccc(C)c21	?	-	-	-	?
CCOc1ccc2nc(NC(=S)N(C)C)sc2c1	?	?	-	-	?
O=C(COC(=O)c1c2c(nc3ccccc13)/C(=C\c1cccs1)CCC2)Nc1ccccc1	-	-	-	-	-
O=C(NCc1ccncc1)[C@@H]1CCCN1C(=O)[C@@H]1CCCN1	-	.	-	-	-
CCOC(=O)Nc1ccc2c(c1)C(=NNC(N)=S)c1ccccc1-2	?	-	-	-	3.98µM
CCn1nc(C(=O)Nc2nc(-c3ccccn3)cs2)c2ccccc2c1=O	?	-	-	-	?
CC(C)N(Cc1nc(-c2ccc(Cl)cc2)no1)C(=O)c1ccc(C(C)(C)C)cc1	-	-	-	-	-
COCCN(C(=O)CSc1nnc(-c2cccc(Cl)c2)n1N)c1c(N)n(CC(C)C)c(=O)[nH]c1=O	-	.	-	-	-
ClC1(Cl)CC1CSc1nnc(-c2ccncc2)o1 (stereo not given)	-	-	-	-	-
CC(C)c1ccc(NC(=O)C(c2ccccc2)N2CCN(C(=O)c3ccco3)CC2)cc1 (stereo not given)	?	-	-	-	-
O=C(NNc1ccc([N+](=O)[O-])cc1[N+](=O)[O-])c1ccco1	-	-	-	-	10µM
